We go through 14 molecules from PubChem BioAssay (NCI).

Compounds without any hit were thinned out: in the full panel of roughly 83,000, 20% have a hit.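 Method: cells in 96-well plates; compound added at one concentration; 48 h incubation; percent growth measured; values under 10 scored active.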 Unmarked numbers belong to inactive results. Activity calls are given as the source filed them.

Among the test systems are SN12C renal; UO-31 renal; TK-10 renal; ACHN renal; CAKI-1 renal; A498 renal; CCRF-CEM leukemia; MOLT-4 leukemia; SR leukemia; EKVX NSCLC.
Common to all, as to experiment: NCI-60 one-dose screen, 48 h (100 = growth as untreated, 0 = no growth, -100 = all killed)
Common to all, as to conditions: 10 µM unless noted

As for `COc1ccc(C(=O)Nc2nc(-c3ccc(Cl)cc3)cs2)cc1`, the growth in the assay with SN12C renal is 101%; in the assay on UO-31 renal, 89.4%; with TK-10 renal, 122%; with ACHN renal it was 94.4%; in the assay on CAKI-1 renal, 96.7%; in the assay with A498 renal, 91.5%. The growth in the assay with CCRF-CEM leukemia is 104%; with MOLT-4 leukemia, 97.9%; with SR leukemia, 105%.

As for `CC(C)COCC(CN(Cc1ccccc1)c1ccccc1)N1CCCC1` (centres undefined), the growth was 54% with EKVX NSCLC; 37% in the assay on UO-31 renal; 29.9% with TK-10 renal; 57.1% with CAKI-1 renal; 83.3% with A498 renal; 41.7% with CCRF-CEM leukemia. Besides, the growth is 28.8% in the assay with MOLT-4 leukemia and 51.8% with SR leukemia.

Take `COC1=CC(c2ccc[nH]2)=N/C1=C\c1[nH]c(C)c(C(=O)CCC(=O)Oc2ccc3c(c2)CCC2C3CC[C@]3(C)C(=O)CC[C@@H]23)c1C` (some centres undefined): the growth is 63.3% in the assay on SN12C renal; 52.9% with UO-31 renal; 107% with TK-10 renal; 62.7% in the assay with ACHN renal; 60.1% with CAKI-1 renal; 102% with A498 renal. Further, the growth with CCRF-CEM leukemia is 32.9%; in the assay with MOLT-4 leukemia, 25.6%; in the assay on SR leukemia, 10.1%.

With `O=C1/C(=C/c2ccc([N+](=O)[O-])s2)Oc2ccc(Br)cc21`, the growth in the assay on SN12C renal was -32.5% (active); in the assay on UO-31 renal, -87.4% (active); in the assay with TK-10 renal, -25.3% (active); with ACHN renal, -64% (active); with CAKI-1 renal, -16.3% (active); with A498 renal, -32.8% (active). The results for the growth with CCRF-CEM leukemia, in the assay with MOLT-4 leukemia and with SR leukemia were -3.33% (active), -16.8% (active) and 7.74% (active), respectively.

With `CC(c1cc(Cl)ccc1O)c1cc(Cl)ccc1O`, the growth is 41.1% in the assay on EKVX NSCLC; -7.88% (active) with UO-31 renal; 90.7% in the assay with TK-10 renal; 41.4% in the assay on ACHN renal; 84.9% in the assay with CAKI-1 renal; 81.1% in the assay on A498 renal. The growth with MOLT-4 leukemia is 52.1%; in the assay with SR leukemia, 53.3%.

Take `CCCCCCCCCCCCCCCCN=C(CC(=O)O)C(=O)O`: the growth is 113% in the assay with EKVX NSCLC; 89.8% in the assay with UO-31 renal; 83.9% in the assay on TK-10 renal; 105% in the assay on ACHN renal; 104% with CAKI-1 renal; 95.6% in the assay on A498 renal. Also, the growth in the assay on CCRF-CEM leukemia was 86.1%; in the assay on MOLT-4 leukemia, 79.4%; in the assay with SR leukemia, 65.6%.

Consider `CN(C)CCCN1c2nc3ccccc3cc2Sc2cc3ccccc3nc21`, for which the growth was -50.9% (active) in the assay with EKVX NSCLC; -22.7% (active) in the assay with UO-31 renal; -78.2% (active) with TK-10 renal; -100% (active) in the assay on ACHN renal; -17.2% (active) with CAKI-1 renal; -57.9% (active) in the assay with MOLT-4 leukemia. The growth in the assay on SR leukemia is -38.2% (active).

As for `NNC(=O)NO`, the growth in the assay with SN12C renal was 106%; in the assay on UO-31 renal it was 69.8%; with TK-10 renal, 94%; in the assay with ACHN renal it was 105%; in the assay on CAKI-1 renal, 106%; in the assay on A498 renal, 114%. The growth was 95.8% in the assay with CCRF-CEM leukemia, 91.6% in the assay on MOLT-4 leukemia and 95.8% in the assay with SR leukemia.

`COc1cc(/C=C/C(=O)N2CCN(C(=O)/C=C/c3ccccc3)CC2)cc(OC)c1OC`: the growth in the assay with EKVX NSCLC is 121%; in the assay with UO-31 renal it was 77.7%; in the assay on TK-10 renal, 108%; with ACHN renal it was 110%; in the assay with CAKI-1 renal, 104%; with CCRF-CEM leukemia, 100%. Besides, the growth in the assay on MOLT-4 leukemia was 87.8%; with SR leukemia it was 78.7%.

On to `COc1ccc2c(c1)C(=O)/C(=C/c1ccc([N+](=O)[O-])s1)O2`, for which the growth in the assay on SN12C renal is -8.43% (active); in the assay on UO-31 renal, -79.1% (active); with TK-10 renal, -15.3% (active); in the assay with ACHN renal it was -54% (active); in the assay on CAKI-1 renal, 29.7%; in the assay with A498 renal it was 99.6%. The growth with CCRF-CEM leukemia is 0.726% (active); with MOLT-4 leukemia, 5.68% (active); in the assay with SR leukemia it was 11.4%.

Regarding `Cc1cc(C(C)(C)C)cc(C)c1CC1=NCCN1`, the growth with EKVX NSCLC was 89%; in the assay on UO-31 renal, 93%; in the assay with TK-10 renal, 113%; with ACHN renal, 92.8%; in the assay on CAKI-1 renal it was 85.4%; with A498 renal it was 117%. In addition, the growth in the assay with CCRF-CEM leukemia is 103%; in the assay on MOLT-4 leukemia it was 93.5%; in the assay with SR leukemia, 94.3%.

For the molecule `O=[N+]([O-])c1ccc(Oc2cccc(C(F)(F)F)c2)c([N+](=O)[O-])c1`, the growth was 111% in the assay on EKVX NSCLC; 28.6% in the assay with UO-31 renal; 11.2% in the assay with TK-10 renal; 42% with ACHN renal; 20.2% in the assay on CAKI-1 renal; 97.8% in the assay on A498 renal. For the same molecule, the growth with MOLT-4 leukemia was 17.1%; in the assay with SR leukemia, 5.65% (active).

On to `O=C(Nc1ccc(Oc2ccc(NC(=O)Nc3ccc([N+](=O)[O-])cc3)cc2)cc1)Nc1ccc([N+](=O)[O-])cc1`, for which the growth in the assay with EKVX NSCLC is 17.1%; in the assay on UO-31 renal it was -4.36% (active); in the assay with TK-10 renal, 15.1%; in the assay on ACHN renal, 10.2%; in the assay with CAKI-1 renal, 13.9%; with CCRF-CEM leukemia, -32% (active). The growth was -26.4% (active) in the assay with MOLT-4 leukemia and -3.7% (active) with SR leukemia.

`Cc1cc2c(cc1C)Nc1sc(NC(=O)CN3CCN(C)CC3)nc1C(=O)N2`: the growth was 103% in the assay on SN12C renal; 94.3% in the assay on UO-31 renal; 99.9% in the assay on TK-10 renal; 111% with ACHN renal; 106% in the assay with CAKI-1 renal; 102% in the assay on A498 renal. The growth was 98.3% in the assay with CCRF-CEM leukemia, 87.4% in the assay with MOLT-4 leukemia and 79% with SR leukemia.
